Test results reported in PubChem BioAssay (NCI).
Where “and” joins values, the source holds several entries; their conditions need not be identical. Identical values can stand only once. The panel holds about 83,000 compounds, 20% with a hit somewhere; the sample as a whole holds those more often.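 Cells were grown in 96-well plates and exposed to the test compound at a single concentration for 48 hours; results are reported as percent growth, with values below 10 considered active.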 The source holds several records for some structures; these can differ, active in one and inactive in another. Calls of active or inactive are those of the source.

Tests used:
Assay in all cases: NCI-60 one-dose screen, 48 h (100 = growth as untreated, 0 = no growth, -100 = all killed)
Settings in all cases: 10 µM
NCI-H23 lung = tested on: NCI-H23 lung
NCI-H522 lung = tested on: NCI-H522 lung
MDA-MB-231 breast = tested on: MDA-MB-231 breast
M14 melanoma = tested on: M14 melanoma
SK-MEL-5 melanoma = tested on: SK-MEL-5 melanoma
LOX IMVI melanoma = tested on: LOX IMVI melanoma
CCRF-CEM leukemia = tested on: CCRF-CEM leukemia
MOLT-4 leukemia = tested on: MOLT-4 leukemia
SR leukemia = tested on: SR leukemia
OVCAR-8 ovarian = tested on: OVCAR-8 ovarian
OVCAR-5 ovarian = tested on: OVCAR-5 ovarian
OVCAR-4 ovarian = tested on: OVCAR-4 ovarian
SK-OV-3 ovarian = tested on: SK-OV-3 ovarian
IGROV1 ovarian = tested on: IGROV1 ovarian
HS 578T breast = tested on: HS 578T breast
NCI/ADR-RES ovarian = tested on: NCI/ADR-RES ovarian
T-47D breast = tested on: T-47D breast
SW-620 colon = tested on: SW-620 colon
MCF7 breast = tested on: MCF7 breast
HCT-116 colon = tested on: HCT-116 colon

Measured: growth

CC(C)(O)/C=C/C(=O)[C@](C)(O)[C@H]1[C@H](O)C[C@@]2(C)[C@H]3CC=C4[C@@H](C[C@H](O)C(=O)C4(C)C)[C@]3(C)C(=O)C[C@]12C
inactive: NCI-H23 lung 27.7% | MDA-MB-231 breast 10.4% | M14 melanoma 17.1% | MOLT-4 leukemia 24.8% | OVCAR-8 ovarian 23% | OVCAR-5 ovarian 35.1% | OVCAR-4 ovarian 18.3% | NCI/ADR-RES ovarian 24.7% | T-47D breast 27.2% | SW-620 colon 22.9% | MCF7 breast 13% | HCT-116 colon 13.9%
active: NCI-H522 lung -42.5% | SK-MEL-5 melanoma 1.6% | LOX IMVI melanoma -13.8% | CCRF-CEM leukemia 3.53% | SR leukemia 8.56% | SK-OV-3 ovarian -8.31% | IGROV1 ovarian -24.4% | HS 578T breast 3.77%

CC(=O)O[C@@H]1[C@@H]2O[C@H]2[C@@](C)(O)C(=O)[C@@H](C)C/C=C/[C@H]2[C@@H]3O[C@]3(C)[C@@H](C)C3[C@H](Cc4ccccc4)NC(=O)[C@@]312 (some centres undefined)
inactive: NCI-H23 lung 70.4% | NCI-H522 lung 18.2% | MDA-MB-231 breast 22% | M14 melanoma 65.2% | SK-MEL-5 melanoma 71% | LOX IMVI melanoma 14.7% | CCRF-CEM leukemia 44.2% | MOLT-4 leukemia 67.9% | SR leukemia 60.7% | OVCAR-8 ovarian 84.4% | OVCAR-5 ovarian 96.3% | OVCAR-4 ovarian 55.8% | SK-OV-3 ovarian 22.9% | IGROV1 ovarian 54.7% | NCI/ADR-RES ovarian 82% | T-47D breast 33.6% | SW-620 colon 55.5% | MCF7 breast 56.8% | HCT-116 colon 54.9%
active: HS 578T breast 4.92%

Cc1ccc(CNc2nc3ccc(OC/C(=C/F)CN)cc3o2)cn1
inactive: NCI-H23 lung 88.4% | MDA-MB-231 breast 79.6% | M14 melanoma 99.8% | SK-MEL-5 melanoma 98% | LOX IMVI melanoma 88.4% | CCRF-CEM leukemia 105% | MOLT-4 leukemia 99.8% | SR leukemia 101% | OVCAR-8 ovarian 108% | OVCAR-5 ovarian 103% | OVCAR-4 ovarian 88.1% | SK-OV-3 ovarian 105% | IGROV1 ovarian 78.5% | HS 578T breast 101% | NCI/ADR-RES ovarian 102% | T-47D breast 101% | SW-620 colon 97.6% | MCF7 breast 88.8% | HCT-116 colon 100%

CC1=C(CN(O)C(N)=O)C2=C(C)C3(CC3)[C@@](C)(O)C(=O)C2=C1
inactive: CCRF-CEM leukemia 94.7% | MOLT-4 leukemia 104% | SR leukemia 67.6% | OVCAR-5 ovarian 17.5% | IGROV1 ovarian 11.1% | SW-620 colon 86%
active: NCI-H23 lung -28.5% | NCI-H522 lung 0.934% | MDA-MB-231 breast 6.59% | M14 melanoma -63% | SK-MEL-5 melanoma -61.6% | LOX IMVI melanoma -27.6% | OVCAR-8 ovarian 1.75% | OVCAR-4 ovarian -0.96% | SK-OV-3 ovarian -16.3% | HS 578T breast -16.8% | NCI/ADR-RES ovarian -5.11% | T-47D breast -3.77% | MCF7 breast 9.79% | HCT-116 colon 4.72%

COc1cc(C)c(-c2ccc(OC)c(=O)cc2C)c(OC)c1OC
inactive: NCI-H23 lung 22.3% and 106% | MDA-MB-231 breast 18.3% and 99.8% | SK-MEL-5 melanoma 21.7% and 99.7% | LOX IMVI melanoma 18% and 106% | CCRF-CEM leukemia 10.1% and 96.8% | MOLT-4 leukemia 12.3% and 102% | OVCAR-5 ovarian 24.6% and 98.9% | OVCAR-4 ovarian 70.9% and 96.9% | SK-OV-3 ovarian 32.4% and 102% | IGROV1 ovarian 27.2% and 103% | T-47D breast 61% and 137% | SW-620 colon 19.6% and 104% | MCF7 breast 14.8% and 91.5% | HCT-116 colon 11.9% and 102%
4.63% (active) and 101% (inactive): M14 melanoma
5.3% (active) and 100% (inactive): OVCAR-8 ovarian
-11.5% (active) and 107% (inactive): NCI/ADR-RES ovarian
9.85% (active) and 89.4% (inactive): SR leukemia
1.63% (active) and 109% (inactive): HS 578T breast
-11.4% (active) and 98.2% (inactive): NCI-H522 lung

O=C(CCCc1ccc(N(CCCl)CCCl)cc1)OCc1ccccc1
inactive: NCI-H23 lung 89.3% | NCI-H522 lung 84.3% | MDA-MB-231 breast 103% | M14 melanoma 95.1% | SK-MEL-5 melanoma 93.7% | LOX IMVI melanoma 77.2% | CCRF-CEM leukemia 82.1% | MOLT-4 leukemia 76.7% | SR leukemia 42.2% | OVCAR-8 ovarian 89.7% | OVCAR-5 ovarian 117% | OVCAR-4 ovarian 105% | SK-OV-3 ovarian 108% | IGROV1 ovarian 87.8% | HS 578T breast 114% | NCI/ADR-RES ovarian 93.9% | T-47D breast 75.6% | SW-620 colon 91.1% | MCF7 breast 81.8% | HCT-116 colon 92.7%

COc1cccc2c1cc([N+](=O)[O-])c1c(C(=O)O)cc3c(c12)OCO3
inactive: NCI-H23 lung 102% | NCI-H522 lung 95.9% | MDA-MB-231 breast 106% | M14 melanoma 103% | SK-MEL-5 melanoma 102% | LOX IMVI melanoma 100% | CCRF-CEM leukemia 96.6% | MOLT-4 leukemia 99.6% | SR leukemia 106% | OVCAR-8 ovarian 102% | OVCAR-5 ovarian 106% | OVCAR-4 ovarian 108% | SK-OV-3 ovarian 113% | IGROV1 ovarian 106% | HS 578T breast 105% | NCI/ADR-RES ovarian 107% | T-47D breast 95.8% | SW-620 colon 101% | MCF7 breast 94.9% | HCT-116 colon 101%

COC(=O)[C@H]1[C@@H](O)[C@@]2(O)c3c(OC)cc(OC)cc3O[C@@]2(c2ccc(OC)cc2)[C@@H]1c1ccccc1
inactive: SR leukemia 13.2%
active: NCI-H23 lung -12% | NCI-H522 lung -28.7% | MDA-MB-231 breast -5.45% | M14 melanoma -1.79% | SK-MEL-5 melanoma -55.8% | LOX IMVI melanoma -38.6% | CCRF-CEM leukemia 4.76% | MOLT-4 leukemia 2.37% | OVCAR-8 ovarian -11.6% | OVCAR-5 ovarian -6.47% | OVCAR-4 ovarian 2.23% | SK-OV-3 ovarian -12.2% | IGROV1 ovarian -17.3% | HS 578T breast -5.48% | NCI/ADR-RES ovarian 0.819% | T-47D breast -11.7% | SW-620 colon 3.66% | MCF7 breast -0.926% | HCT-116 colon -6.31%

CN1C(=O)[C@]23SSC1(C)C(=O)N2[C@H]1Nc2ccccc2C1([C@@]12c4ccccc4N[C@@H]1N1C(=O)C4(C)SS[C@]1(C(=O)N4C)[C@H]2O)[C@@H]3O (some centres undefined)
active: NCI-H23 lung -66.4% | NCI-H522 lung -84.4% | MDA-MB-231 breast -52.1% | M14 melanoma -90% | SK-MEL-5 melanoma -99% | LOX IMVI melanoma -89.9% | CCRF-CEM leukemia 1.4% | MOLT-4 leukemia -20.6% | SR leukemia 0.169% | OVCAR-8 ovarian -76.1% | OVCAR-5 ovarian -66.2% | OVCAR-4 ovarian -98.7% | SK-OV-3 ovarian -98.8% | IGROV1 ovarian -71.7% | HS 578T breast -49.4% | NCI/ADR-RES ovarian -19.4% | T-47D breast -81.3% | SW-620 colon -88.2% | MCF7 breast -77.4% | HCT-116 colon -99.5%

CCCCCCCCCC(=O)N[C@@](C)(CC)C(=O)N1CCC[C@H]1C(=O)N[C@@H](CC(C)C)C(=O)N[C@@](C)(CC)C(=O)N[C@@H](CCC(N)=O)C(=O)N[C@H](CCC(N)=O)C(=O)NC(C)(C)C(=O)NC(C)(C)C(=O)N[C@@H](CCC(N)=O)C(=O)N[C@H](CC(C)C)C(=O)N[C@H](CO)CC(C)C
-31.3% (active) and 16.2% (inactive): SR leukemia
active: NCI-H23 lung -78.3% and -84.7% | NCI-H522 lung -84% and -82.6% | MDA-MB-231 breast -92.2% and -98.5% | M14 melanoma -80.7% and -65.5% | SK-MEL-5 melanoma -94.2% and -97.9% | LOX IMVI melanoma -87.8% and -92.7% | CCRF-CEM leukemia -38.9% and -40.9% | MOLT-4 leukemia -50.5% and -25.3% | OVCAR-8 ovarian -74.1% and -63.2% | OVCAR-5 ovarian -98.7% and -100% | OVCAR-4 ovarian -38.1% and -35.2% | SK-OV-3 ovarian -77.5% and -56.9% | IGROV1 ovarian -84.9% and -85.5% | HS 578T breast -70.1% and -58.6% | NCI/ADR-RES ovarian -82.9% and -77% | T-47D breast -6.91% and -59.3% | SW-620 colon -79.7% and -77.5% | MCF7 breast -76.7% and -77.6% | HCT-116 colon -66.1% and -29%

CC1=C2C(=C[C@@](C)(COC(=O)c3ccc(S(=O)(=O)F)cc3)[C@@H]2OC(=O)c2ccc(S(=O)(=O)F)cc2)C(=O)[C@](C)(O)C12CC2
inactive: CCRF-CEM leukemia 36.3% | MOLT-4 leukemia 23.4% | SR leukemia 16.3% | HS 578T breast 33.4%
active: NCI-H23 lung -21.4% | NCI-H522 lung -52% | MDA-MB-231 breast 1.44% | M14 melanoma -46.3% | SK-MEL-5 melanoma -96.9% | LOX IMVI melanoma 6.84% | OVCAR-8 ovarian 5.91% | OVCAR-5 ovarian 4.81% | OVCAR-4 ovarian -9.11% | SK-OV-3 ovarian -9.96% | IGROV1 ovarian 0.149% | NCI/ADR-RES ovarian 9.12% | T-47D breast -20% | SW-620 colon -3.99% | MCF7 breast 6.34% | HCT-116 colon 0.583%

C/C=C\C(=O)O[C@@H]1CC2O[C@@H]3C=C(C)C(=O)C[C@]3(C)[C@]1(C)[C@]21CO1
active: NCI-H23 lung -21.3% | NCI-H522 lung -18.4% | MDA-MB-231 breast -21.1% | M14 melanoma -78.6% | SK-MEL-5 melanoma -57% | LOX IMVI melanoma -56.3% | CCRF-CEM leukemia -12.8% | MOLT-4 leukemia -26.4% | SR leukemia -13.1% | OVCAR-8 ovarian 0.288% | OVCAR-5 ovarian -3.51% | OVCAR-4 ovarian -12.2% | SK-OV-3 ovarian -15.1% | IGROV1 ovarian 1.08% | HS 578T breast -2.98% | NCI/ADR-RES ovarian -3.97% | T-47D breast -24% | SW-620 colon 0.59% | MCF7 breast 0.933% | HCT-116 colon -29.4%
